In PubChem BioAssay (NCATS) one finds Potency, outcome and activation data, which are given here for 15 molecules.

For assay [1], the target named is Cytochrome P450 3A4 (Homo sapiens) (UniProt P08684). Description: qHTS Assay for Inhibitors and Substrates of Cytochrome P450 3A4 (AID 884). Also: nearly all actives have a fitted effect of over 50% in size. Also: potency is read from the fitted curve at half-maximal effect. The essentials:
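Luminescent readout of luciferin produced by CYP3A4 (20 nM) dealkylation of Luciferin-PPXE, 25 uM (its KM). NADPH-driven reaction ran 60 min at RT after 10 min compound preincubation; data scaled to 57 uM ketoconazole as 100% inhibition.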

Assay [2] can be described thus: Confirmation and Secondary Assay for Modulators of Hemoglobin Beta Chain Splicing at IVS2 654 locus (AID 910).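 Also: per-well total GFP intensity by laser scanning cytometry after 2-day treatment; % of control where 0% means no effect.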 Summed up: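 HeLa cells stably carrying EGFP interrupted by mutant beta-globin IVS2-654 intron (CMV-driven) were treated with compound for 2 days at 37C; corrected splicing was scored as total peak GFP intensity per well (488 nm excitation, 500-520 nm emission).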

Assay [3] in a line: Confirmation and Secondary Assay for Modulators of Hemoglobin Beta Chain Splicing at IVS2 705 locus (AID 930).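 Also: HeLa cells stably expressing the EGFP-705 splicing reporter; series mostly up to about 46 µM; % of control where 0% means no effect.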 Summed up: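 Restored EGFP fluorescence after 2-day compound exposure reports splicing correction in IVS2-705 EGFP reporter HeLa cells; positive control was 500 nM splice-blocking PNA oligo. Signal measured as well total peak GFP intensity (488 nm excitation).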
The target of assay [4] is Cytochrome P450 3A4 (Homo sapiens) (UniProt P08684). Description: qHTS Assay for Activators of Cytochrome P450 3A4 (AID 885). Also: nearly all actives have a fitted effect of over 65% in size. Summed up: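 Human CYP3A4 dealkylates Luciferin-PPXE to luciferin, which luciferase detection converts to light. Substrate was at its KM (25uM), buffer 200mM KPO4, reaction 60 min at RT.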
Sequence of Cytochrome P450 3A4 (Homo sapiens) (P08684 whole entry, looked up): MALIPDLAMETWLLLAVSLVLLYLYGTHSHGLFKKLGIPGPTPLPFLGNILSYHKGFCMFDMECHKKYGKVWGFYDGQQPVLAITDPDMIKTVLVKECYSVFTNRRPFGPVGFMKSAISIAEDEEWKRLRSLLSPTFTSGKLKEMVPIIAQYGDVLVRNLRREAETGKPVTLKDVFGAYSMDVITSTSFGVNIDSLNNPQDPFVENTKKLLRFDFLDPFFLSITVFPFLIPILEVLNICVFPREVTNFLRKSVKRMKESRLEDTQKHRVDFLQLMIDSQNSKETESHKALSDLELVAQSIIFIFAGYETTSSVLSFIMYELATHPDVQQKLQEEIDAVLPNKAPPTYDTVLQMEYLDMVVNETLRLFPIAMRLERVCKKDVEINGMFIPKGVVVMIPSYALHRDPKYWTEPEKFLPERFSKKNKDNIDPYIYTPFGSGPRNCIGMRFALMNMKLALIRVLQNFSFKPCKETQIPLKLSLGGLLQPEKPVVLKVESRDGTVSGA
In general terms: Quantitative high-throughput screening tests each substance at several concentrations.

In assay [5] the target is Cytochrome P450 2D6 (Homo sapiens) (UniProt P10635). Description: qHTS Assay for Inhibitors and Substrates of Cytochrome P450 2D6 (AID 891). Also: potency is read from the fitted curve at half-maximal effect; nearly all actives have a fitted effect of over 60% in size. The essentials:
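Luminescent read-out of luciferin formed by 5 nM human CYP2D6 demethylating 30 uM Luciferin-ME EGE (Km level) over 60 min at room temperature after NADPH regeneration addition. Data normalized to full inhibition by 1.43 uM quinidine.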

The nature of assay [6]: Cellular Toxicity (caspase-3) N2a (AID 665).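 Also: compound exposure lasted 16 h at 37 °C before readout.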 Summed up: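 Caspase-3/7 activation measured as luminescence from Caspase-Glo reagent (1 h, room temperature) after 16 h compound exposure of mouse N2a cells. AC50 values from Hill-equation concentration-response, scaled between DMSO and 10 uM staurosporine.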
A short description of assay [7]: Cellular Toxicity (caspase-3) Renal Proximal Tubule (AID 667).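 Also: cells exposed to compound for 16 hours at 37 °C before detection; 0% = DMSO basal and 100% = 10 µM staurosporine.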 Summed up: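 In qHTS format, rat primary proximal tubule cells seeded at 1000 per well are exposed to compounds for 16 hours at 37 °C. An increase in Caspase-Glo 3/7 luminescence indicates caspase activation.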
Assay [8] in a line: MultiTox-Fluor Cytotoxicity Assay - LYMP1-001 - Dead Cells (AID 946).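 Also: 0% = DMSO and 100% = tetraoctylammonium bromide.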 Summed up:
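LYMP1-001 lymphoblastoid cells (2500/well) treated 16 h at 37 C. Dead-cell protease cleavage of bis-AAF-R110 read at Ex/Em 485/520. Normalized to DMSO and 15 uM tetraoctylammonium bromide; AC50 from Hill fits.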

The nature of assay [9]: MultiTox-Fluor Cytotoxicity Assay - LYMP1-001 - Live Cells (AID 947).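 Also: 0% = DMSO only and full inhibition = tetraoctylammonium bromide control.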
A short description of assay [10]: Cell Viability - LYMP1-002 - Assay at 16 hr (AID 948).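 Also: 0% = DMSO alone and full effect = 92 µM tetraoctylammonium bromide.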 The essentials: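 Acute cytotoxicity is scored as a concentration-dependent fall in intracellular ATP in a human lymphoblastoid line (LYMP1-002) after 16 hr compound exposure at 37 C, measured by luciferase luminescence.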
Assay [11] can be described thus: MultiTox-Fluor Cytotoxicity Assay - LYMP1-002 - Live Cells (AID 955). Also: % is scaled to controls: 0 for no effect and ±100 for the full control effect. The essentials: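 After 16 h compound exposure at 37 C, live LYMP1-002 lymphoblastoid cells (2500/well) were quantified by cleavage of cell-permeant GF-AFC substrate, read at 405/510 nm after 60 min. Concentration-response fitted with Hill equation for AC50.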
A short description of assay [12]: MultiTox-Fluor Cytotoxicity Assay - LYMP1-002 - Dead Cells (AID 960).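 Also: 0% = DMSO and 100% = tetraoctylammonium bromide; nearly all actives have a fitted effect of over 60% in size.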 Summed up:
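Dead-cell fluorescence (Ex/Em 485/520) after 16 h compound exposure at 37 C of LYMP1-002 lymphoblastoid cells in complete medium; AC50 by Hill equation, with data scaled between DMSO and 15 uM tetraoctylammonium bromide.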

Assay [13] has as its target Cytochrome P450 2C9 (Homo sapiens) (UniProt P11712). The experiment in a line: qHTS Assay for Inhibitors and Substrates of Cytochrome P450 2C9 (AID 883). Also: potency is read from the fitted curve at half-maximal effect; nearly all actives have a fitted effect of over 60% in size. The essentials:
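Human CYP2C9 (10nM) hydroxylated Luciferin-H (100uM, at its KM) to luciferin in 25mM KPO4. Compound was preincubated 10 min at 37C, then NADPH regeneration started a 60 min reaction at 37C. Luminescence was read after detection reagent, normalized to 57uM sulphaphenazole.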

The target of assay [14] is Cytochrome P450 2C19 (Homo sapiens) (UniProt P33261). Description: qHTS Assay for Inhibitors and Substrates of Cytochrome P450 2C19 (AID 899). Also: potency is read from the fitted curve at half-maximal effect; nearly all actives have a fitted effect of over 60% in size. To be noted: recombinant CYP2C19, luciferin-H EGE luminescence. Summed up:
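Human CYP2C19 (5nM) with Luciferin-H EGE at 10uM (its KM) in 50mM KPO4 was preincubated with compound for 10 min at 37C. NADPH regeneration started a 60 min 37C reaction. Luciferin was read by luminescence, normalized to 57uM ketoconazole.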

Assay [15] is described as follows: qHTS Assay for Identification of Small Molecule Agonists for Hypoxia Response Element Signaling Pathway (AID 914; active = well fitted activation curve with a large enough effect in the signal ratio, with a control signal flat, not every such curve was filed as active; the % refers to the signal ratio; also: % of control where 0% means no effect). As to conditions: ME-180 (cervical carcinoma) HRE-bla reporter, beta-lactamase ratio, CoCl2, 17 h; hits give high values. The essentials: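 AC50 values come from titration-series %Activity, taken as the 460/530nm ratio of CCF4 fluorescence (excitation 405nm). CellSensor HRE-bla ME-180 cells were treated 17 hours at 37 C with compound plus an EC50 level of CoCl2.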

A number with no mark means an inactive call. Records with an inconclusive call do not appear. Calls of active or inactive are those of the source. Unless noted, calls follow the shape of the dose curve; as a rule, active = well fitted curve in the direction sought with a large enough effect; inconclusive = small, poorly fitted or top-dose-only effect, or another doubt; inactive = no such curve, though single readings can be large; an effect the other way counts as inactive or inconclusive.

Sequence of Cytochrome P450 2D6 (Homo sapiens) (P10635 whole entry, looked up): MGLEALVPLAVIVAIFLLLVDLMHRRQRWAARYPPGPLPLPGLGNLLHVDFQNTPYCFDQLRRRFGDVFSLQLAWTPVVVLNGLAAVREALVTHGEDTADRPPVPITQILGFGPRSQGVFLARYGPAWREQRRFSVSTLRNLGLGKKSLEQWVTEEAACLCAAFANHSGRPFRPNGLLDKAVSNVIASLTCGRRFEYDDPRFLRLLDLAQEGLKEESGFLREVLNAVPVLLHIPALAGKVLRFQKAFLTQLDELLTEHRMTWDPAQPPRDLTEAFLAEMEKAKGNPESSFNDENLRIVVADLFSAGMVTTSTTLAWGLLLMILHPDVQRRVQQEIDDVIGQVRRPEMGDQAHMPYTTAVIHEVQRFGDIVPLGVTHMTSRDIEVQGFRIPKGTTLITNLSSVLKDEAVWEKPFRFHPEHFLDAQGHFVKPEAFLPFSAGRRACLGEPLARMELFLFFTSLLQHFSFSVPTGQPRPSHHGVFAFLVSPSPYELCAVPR
Sequence of Cytochrome P450 2C9 (Homo sapiens) (P11712 whole entry, looked up): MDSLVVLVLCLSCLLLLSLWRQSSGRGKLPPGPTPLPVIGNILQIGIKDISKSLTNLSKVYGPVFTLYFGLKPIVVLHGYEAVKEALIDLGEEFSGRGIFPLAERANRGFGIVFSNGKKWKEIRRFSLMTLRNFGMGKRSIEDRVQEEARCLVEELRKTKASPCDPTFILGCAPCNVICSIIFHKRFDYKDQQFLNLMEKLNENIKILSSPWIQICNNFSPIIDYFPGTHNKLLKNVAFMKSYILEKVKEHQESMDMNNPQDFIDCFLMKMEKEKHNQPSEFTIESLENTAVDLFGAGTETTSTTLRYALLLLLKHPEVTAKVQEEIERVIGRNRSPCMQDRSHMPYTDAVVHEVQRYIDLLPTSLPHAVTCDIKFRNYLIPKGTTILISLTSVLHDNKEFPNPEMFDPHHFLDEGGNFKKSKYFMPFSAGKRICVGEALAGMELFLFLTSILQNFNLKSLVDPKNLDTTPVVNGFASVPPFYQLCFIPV
Sequence of Cytochrome P450 2C19 (Homo sapiens) (P33261 whole entry, looked up): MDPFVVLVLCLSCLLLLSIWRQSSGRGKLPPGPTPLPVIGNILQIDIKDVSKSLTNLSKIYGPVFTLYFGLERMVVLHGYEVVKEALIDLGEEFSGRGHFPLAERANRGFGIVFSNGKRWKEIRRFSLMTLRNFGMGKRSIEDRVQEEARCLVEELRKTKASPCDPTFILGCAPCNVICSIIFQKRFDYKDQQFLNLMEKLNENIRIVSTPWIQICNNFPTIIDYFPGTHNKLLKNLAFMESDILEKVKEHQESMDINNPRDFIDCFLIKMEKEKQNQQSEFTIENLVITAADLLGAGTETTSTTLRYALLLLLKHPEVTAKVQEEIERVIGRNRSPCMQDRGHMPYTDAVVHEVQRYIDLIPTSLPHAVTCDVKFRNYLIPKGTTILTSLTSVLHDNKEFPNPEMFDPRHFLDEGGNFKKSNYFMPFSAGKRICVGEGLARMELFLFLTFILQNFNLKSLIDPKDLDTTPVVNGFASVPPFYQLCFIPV

As for `O=C(O)[C@H]1C(=CCO)O[C@H]2CC(=O)N12`, the Potency entry in assay [1], in [2] and in assay [3] was “inactive” throughout.

`COc1cc(S(C)=O)ccc1-c1nc2ncccc2[nH]1` (configuration not stated): the Potency entry in assay [1], in assay [2] and in assay [3] was “inactive” throughout.

`CC[C@H]1OC(=O)[C@H](C)[C@@H](O[C@H]2C[C@@](C)(OC)[C@@H](O)[C@H](C)O2)C(C)[C@@H](O[C@@H]2O[C@H](C)C[C@H](N(C)C)[C@@H]2O)[C@](C)(OC)C[C@@H](C)C(=O)[C@H](C)[C@@H](O)[C@]1(C)O` (some centres not stated): the Potency result in assay [2] and in [3] was “inactive” in each case.

On to `CC(C)c1nc(N(C)S(C)(=O)=O)nc(-c2ccc(F)cc2)c1/C=C/C(O)CC(O)CC(=O)O` (configuration not stated), for which the Potency result in [4], in assay [2] and in [3] was “inactive” throughout.

Regarding `O=C1c2ccccc2C(=O)c2c1ccc(O)c2O`, the Potency entry in assay [4], in [2] and in assay [3] was “inactive” throughout.

Turning to `CC(=O)Oc1cccc2c1C(=O)c1c(OC(C)=O)cc(C(=O)O)cc1C2=O`, the Potency result in assay [1], in assay [2] and in [3] was “inactive” throughout.

Regarding `CCCOc1cc(N)ccc1C(=O)OCCN(CC)CC`, in [5], the Potency was 2 µM (active).

For `Oc1ccc(/C=C/c2cc(O)cc(O)c2)cc1`, the call in assay [6], in assay [7] and in [9] was inactive. The Potency entry in [8], in assay [10], in assay [11] and in [12] was “inactive” in each case.

`Cc1cc(-c2ccc(N=Nc3ccc4c(S(=O)(=O)O)cc(S(=O)(=O)O)c(N)c4c3O)c(C)c2)ccc1N=Nc1ccc2c(S(=O)(=O)O)cc(S(=O)(=O)O)c(N)c2c1O`: the Potency was 7.94 µM (active) in [13], 15.8 µM (active) in assay [1], 15.8 µM (active) in assay [5] and 199 nM (active) in [14]. Also, in assay [4], the Potency result was “inactive”.

Regarding `CC(=O)Nc1ccc(OC(=O)c2ccccc2O)cc1`, the Potency result in assay [1], in assay [2] and in assay [3] was “inactive” in each case.

On to `CC1CCC(NC(=O)N(CCCl)N=O)CC1` (configuration not stated), for which the Potency entry in assay [1], in [2] and in assay [3] was “inactive” in each case.

Take `N#Cc1ccc2c(c1)N(CCCN1CCC(O)CC1)c1ccccc1S2`: the Potency result in assay [1], in assay [2] and in assay [3] was “inactive” each time.

For the molecule `CCCCC[C@H](O)/C=C/[C@H]1[C@H](O)CC(=O)[C@@H]1C/C=C\CCCC(=O)O`, the Potency result in [1] is “inactive”.

Take `Cc1cccc(C)c1NC(=O)C1CCCCN1C` (configuration not stated): the Potency result in assay [4], in assay [2] and in assay [3] was “inactive” each time. Moreover, the activation in assay [15] is 5.97%.

For the molecule `CN1CCc2c(c3ccccc3n2Cc2ccccc2)C1`, the Potency in assay [5] is 3.16 µM (active). Further, the Potency entry in assay [2] and in assay [3] was “inactive” each time.
